We go through 19 compounds from PubChem BioAssay (NCATS).

Structures are written as SMILES. Where “and” joins values, the source holds several entries; their conditions need not be identical. Equal values may be shown once. Inconclusive results are not listed. More than one record can exist for a structure, and the calls need not agree. Calls of active or inactive are those of the source. Calls come from the whole dose curve; as a rule, active = well fitted curve in the direction sought with a large enough effect; inconclusive = small, poorly fitted or top-dose-only effect, or another doubt; inactive = no such curve, though single readings can be large; an effect the other way counts as inactive or inconclusive.

Test [1] addresses Beta-2 adrenergic receptor (Homo sapiens) (UniProt P07550). Nature of the test: qHTS validation assay of beta-arrestin-biased ligands of beta2-adrenergic receptor (AID 485366). The method, boiled down: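 Screening used a titration range of up to 46 microM in a beta-arrestin recruitment Tango luciferase assay. Cells in 1% FBS medium were treated 18 hr at 37 degrees C, and luminescence was normalized to %Activity.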

For test [2], the target named is ATP-dependent 6-phosphofructokinase (Trypanosoma brucei brucei) (UniProt O15648). Nature of the test: qHTS Validation Assay to Find Inhibitors of T. brucei phosphofructokinase (AID 485368). Note: potency is the fitted concentration of half-maximal effect. The method, boiled down:
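PFK-generated ADP was measured after 45 min at room temperature using ADP-Glo. The reaction contained 0.5 mM F6P and 0.1 mM ATP.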

Test [3] is described as follows: Quantitative high throughput screen for delayed death inhibitors of the malarial parasite plastid, 96 hour incubation (AID 488745). Note: nearly all actives have a fitted effect of over 70% in size. Note: potency is the fitted concentration of half-maximal effect. Summed up: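 Luciferase-expressing P. falciparum, infected RBCs 2% Hct/0.1% parasitemia (final); 96 h cpd exposure, 37 C, 5% CO2; RPMI 1640 + 0.5% Albumax, bicarbonate, gentamycin. Readout: luminescence loss = growth inhibition.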
Test [4] in a line: Quantitative high throughput screen for delayed death inhibitors of the malarial parasite plastid, 48 hour incubation (AID 488752). Note: nearly all actives have a fitted effect of over 65% in size. Note: potency is the fitted concentration of half-maximal effect. Summed up:
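Luciferase-expressing P. falciparum in RBCs, 2% Hct, 0.1% parasitemia final; RPMI 1640 + 0.5% Albumax; 48 h, 37 C, 5% CO2; luminescence readout, signal drop = growth inhibition.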

For test [5], the target named is Thioredoxin reductase 1, cytoplasmic (Rattus norvegicus) (UniProt O89049). Nature of the test: qHTS Assay for Substrates of Mammalian Selenoprotein Thioredoxin Reductase 1 (TrxR1) (AID 488772).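 Note: series mostly up to about 57 µM; a drop in NADPH fluorescence below the no-compound background marks a TrxR1 substrate.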 Summed up:
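In this dual-purpose format, potential substrates are identified from the first fluorescence read after selenite addition, not from the 8-minute delta. Rat enzyme is preincubated with NADPH and then with compound at ~22 deg C.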

Test [6] shares this target. Nature of the test: qHTS Assay for Inhibitors of Mammalian Selenoprotein Thioredoxin Reductase 1 (TrxR1) (AID 488773). Note: nearly all actives have a fitted effect of over 40% in size. Note: potency is the fitted concentration of half-maximal effect. Particulars: Potency: inhibition. The method, boiled down:
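Inhibition is scored from the loss of NADPH fluorescence between first and last reads of an 8-min kinetic run. Selenite (400 uM) was the substrate, added after 15 min compound preincubation at room temperature.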

Test [7] addresses Flap endonuclease 1 (Homo sapiens) (UniProt P39748). The test can be described thus: qHTS Validation Assay for the Inhibitors of Human Flap endonuclease 1 (FEN1) (AID 488816). Note: potency is the fitted concentration of half-maximal effect. The method, boiled down: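 Enzyme reagent 10 nM; cpds pinned; 15 min RT preinc.; substrate 50 nM final; reads t=0 and 15 min; no-enzyme buffer wells as neg. control; normalized data, 4-parameter Hill fit.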

The target in test [8] is M-phase phosphoprotein 8 (Homo sapiens) (UniProt Q99549). The test can be described thus: qHTS Validation Assay for Inhibitors for MPP8 Chromodomain Interactions with Methylated Histone Tails (AID 488949). Note: nearly all actives have a fitted effect of over 55% in size. Note: potency is the fitted concentration of half-maximal effect. Summed up:
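AlphaScreen proximity signal from streptavidin donor and Ni-chelate acceptor beads (10 ug/mL each) reported binding of MPP8 to trimethyl-K9 H3(1-18) peptide, both at 50 nM. The complex formed 30 min before a 30 min compound exposure at room temperature, in PBS pH 7.4.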

Test [9] has as its target Chromobox protein homolog 1 (Homo sapiens) (UniProt P83916). The test can be described thus: qHTS Validation Assay for Inhibitors of HP1-beta Chromodomain Interactions with Methylated Histone Tails (AID 488953). Note: nearly all actives have a fitted effect of over 50% in size. Note: potency is the fitted concentration of half-maximal effect. Summed up:
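AlphaScreen proximity readout: streptavidin donor and Ni-chelate acceptor beads, 10 ug/mL final, 30 min dark, RT. Complex of 50 nM HP1-beta and 50 nM b-H3(1-18)K9me3 formed 30 min, then compound-treated 30 min; PBS pH 7.4/0.01% Tween-20.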

Test [10] concerns the target Methanococcus maripaludis chaperonin (MmCpn) (UniProt Q6LX38). Nature of the test: High-Throughput Screening for Modulators of Cytosolic Chaperonin Activity: MmCpn Primary Screen (AID 488978).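 Note: 50 nM MmCpn enzyme hydrolysing 30 µM ATP at 37 °C.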 Summed up:
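ATPase activity of 50 nM MmCpn was assayed with 30 uM ATP, 10 minutes at 37C, after a 5 min compound preincubation at room temperature. ADP production was read as HTRF emission at 590 and 665 nm.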

Chain of Flap endonuclease 1 (Homo sapiens) (P39748 whole entry, looked up): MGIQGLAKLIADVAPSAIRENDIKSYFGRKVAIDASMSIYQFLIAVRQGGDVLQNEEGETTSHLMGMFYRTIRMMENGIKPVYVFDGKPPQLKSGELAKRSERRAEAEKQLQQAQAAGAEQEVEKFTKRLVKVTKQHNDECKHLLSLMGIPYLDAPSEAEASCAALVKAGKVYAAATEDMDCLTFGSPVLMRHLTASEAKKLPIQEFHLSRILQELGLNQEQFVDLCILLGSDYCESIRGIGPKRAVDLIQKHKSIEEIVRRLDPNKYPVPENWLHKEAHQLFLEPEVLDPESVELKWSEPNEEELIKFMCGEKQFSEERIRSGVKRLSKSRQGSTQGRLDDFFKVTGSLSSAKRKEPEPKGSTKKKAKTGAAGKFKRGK
Chain of Methanococcus maripaludis chaperonin (MmCpn) (Q6LX38 1-543): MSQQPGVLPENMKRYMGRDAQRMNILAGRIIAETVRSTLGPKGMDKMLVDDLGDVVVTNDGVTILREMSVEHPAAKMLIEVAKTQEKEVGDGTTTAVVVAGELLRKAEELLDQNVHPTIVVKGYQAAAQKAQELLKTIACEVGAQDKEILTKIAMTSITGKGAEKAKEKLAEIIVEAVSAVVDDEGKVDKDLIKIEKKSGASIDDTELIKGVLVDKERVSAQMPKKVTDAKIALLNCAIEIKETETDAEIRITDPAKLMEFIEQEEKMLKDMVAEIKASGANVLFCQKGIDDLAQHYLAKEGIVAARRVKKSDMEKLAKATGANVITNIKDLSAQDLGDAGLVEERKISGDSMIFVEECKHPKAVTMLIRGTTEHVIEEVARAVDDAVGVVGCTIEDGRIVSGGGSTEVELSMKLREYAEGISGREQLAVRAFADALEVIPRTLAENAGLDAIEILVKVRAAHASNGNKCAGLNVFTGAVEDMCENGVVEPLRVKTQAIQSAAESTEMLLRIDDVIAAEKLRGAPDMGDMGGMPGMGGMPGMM
Chain of ATP-dependent 6-phosphofructokinase (Trypanosoma brucei brucei) (O15648 whole entry, looked up): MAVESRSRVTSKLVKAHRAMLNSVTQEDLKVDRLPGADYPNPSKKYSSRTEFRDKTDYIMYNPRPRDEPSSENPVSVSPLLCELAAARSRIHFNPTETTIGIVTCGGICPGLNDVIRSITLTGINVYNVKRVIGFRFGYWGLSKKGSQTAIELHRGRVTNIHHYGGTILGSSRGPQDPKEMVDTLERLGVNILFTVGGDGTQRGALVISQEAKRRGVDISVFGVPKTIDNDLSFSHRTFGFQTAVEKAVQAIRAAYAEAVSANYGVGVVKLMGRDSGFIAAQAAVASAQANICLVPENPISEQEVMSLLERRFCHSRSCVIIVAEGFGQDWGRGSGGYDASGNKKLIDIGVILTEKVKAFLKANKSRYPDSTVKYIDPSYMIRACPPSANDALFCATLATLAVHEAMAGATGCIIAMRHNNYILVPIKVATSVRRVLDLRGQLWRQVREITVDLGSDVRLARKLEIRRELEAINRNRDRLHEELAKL
Chain of Beta-2 adrenergic receptor (Homo sapiens) (P07550 whole entry, looked up): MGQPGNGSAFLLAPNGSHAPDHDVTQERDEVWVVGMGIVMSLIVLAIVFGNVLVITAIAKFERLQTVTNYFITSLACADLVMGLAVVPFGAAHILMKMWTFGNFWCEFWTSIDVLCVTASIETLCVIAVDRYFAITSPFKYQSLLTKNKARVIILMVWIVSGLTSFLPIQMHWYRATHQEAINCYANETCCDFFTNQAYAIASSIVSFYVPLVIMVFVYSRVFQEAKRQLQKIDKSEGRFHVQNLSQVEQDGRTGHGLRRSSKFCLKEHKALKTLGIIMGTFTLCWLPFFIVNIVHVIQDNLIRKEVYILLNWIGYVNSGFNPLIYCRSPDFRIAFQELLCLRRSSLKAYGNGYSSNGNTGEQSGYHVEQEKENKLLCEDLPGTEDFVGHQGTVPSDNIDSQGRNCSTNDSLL
Chain of M-phase phosphoprotein 8 (Homo sapiens) (Q99549 whole entry, looked up): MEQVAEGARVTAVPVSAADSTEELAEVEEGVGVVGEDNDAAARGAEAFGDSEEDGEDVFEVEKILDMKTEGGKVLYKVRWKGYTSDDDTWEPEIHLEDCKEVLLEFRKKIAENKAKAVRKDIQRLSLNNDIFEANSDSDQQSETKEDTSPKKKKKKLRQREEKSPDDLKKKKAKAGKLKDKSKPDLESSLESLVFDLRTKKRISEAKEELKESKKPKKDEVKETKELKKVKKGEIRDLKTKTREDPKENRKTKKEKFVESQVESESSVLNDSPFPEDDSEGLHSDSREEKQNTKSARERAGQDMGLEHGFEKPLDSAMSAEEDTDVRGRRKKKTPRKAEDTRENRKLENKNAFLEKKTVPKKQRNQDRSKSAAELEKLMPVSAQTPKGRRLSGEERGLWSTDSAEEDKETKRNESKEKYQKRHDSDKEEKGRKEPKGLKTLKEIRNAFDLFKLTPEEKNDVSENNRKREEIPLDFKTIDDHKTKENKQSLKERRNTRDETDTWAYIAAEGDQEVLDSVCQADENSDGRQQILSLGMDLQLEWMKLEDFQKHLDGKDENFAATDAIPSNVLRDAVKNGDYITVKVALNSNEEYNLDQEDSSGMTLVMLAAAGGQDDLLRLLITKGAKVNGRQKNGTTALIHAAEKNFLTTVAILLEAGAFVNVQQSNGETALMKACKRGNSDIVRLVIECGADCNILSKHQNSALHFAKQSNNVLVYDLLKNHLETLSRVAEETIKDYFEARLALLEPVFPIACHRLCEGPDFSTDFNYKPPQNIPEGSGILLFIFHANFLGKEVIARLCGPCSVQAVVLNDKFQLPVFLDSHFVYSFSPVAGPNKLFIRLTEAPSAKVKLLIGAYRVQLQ
Chain of Chromobox protein homolog 1 (Homo sapiens) (P83916 whole entry, looked up): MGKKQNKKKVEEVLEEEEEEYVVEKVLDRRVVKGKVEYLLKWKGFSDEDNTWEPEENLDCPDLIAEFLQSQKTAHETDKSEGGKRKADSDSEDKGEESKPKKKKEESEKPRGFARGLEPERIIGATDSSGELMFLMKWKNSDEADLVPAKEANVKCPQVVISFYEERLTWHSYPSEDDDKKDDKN
Chain of Thioredoxin reductase 1, cytoplasmic (Rattus norvegicus) (O89049 whole entry, looked up): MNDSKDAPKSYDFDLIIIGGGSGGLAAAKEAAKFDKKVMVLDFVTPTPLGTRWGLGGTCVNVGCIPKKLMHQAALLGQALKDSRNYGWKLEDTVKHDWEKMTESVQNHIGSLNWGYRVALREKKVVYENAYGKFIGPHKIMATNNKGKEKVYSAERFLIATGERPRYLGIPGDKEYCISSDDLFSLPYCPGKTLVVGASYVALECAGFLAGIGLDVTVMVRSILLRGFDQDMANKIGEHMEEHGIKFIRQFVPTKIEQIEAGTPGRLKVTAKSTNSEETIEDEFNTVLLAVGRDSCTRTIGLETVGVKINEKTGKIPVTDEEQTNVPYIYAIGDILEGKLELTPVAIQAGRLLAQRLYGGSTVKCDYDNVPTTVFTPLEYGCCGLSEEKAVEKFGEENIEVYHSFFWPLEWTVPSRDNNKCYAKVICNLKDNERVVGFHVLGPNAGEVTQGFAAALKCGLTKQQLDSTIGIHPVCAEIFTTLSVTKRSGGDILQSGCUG

Turning to `COc1ccccc1N1CCN(CCN(C(=O)C2CCCCC2)c2ccccn2)CC1`, the result in test [1], in [5] and in test [10] was inactive. In addition, the Potency entry in [2], in [3], in [4], in test [6], in test [7] and in [8] was “inactive” throughout. Besides, the Potency result in test [9] was “inactive”.

Turning to `O=c1cc(N2CCOCC2)oc2c(-c3ccccc3)cccc12`, the compound was called inactive in test [1], in test [5] and in test [10]. The Potency entry in test [4], in [6], in test [7] and in test [8] was “inactive” throughout. In addition, the Potency in test [9] is 26.7 µM (active).

In the case of `O=c1c(O)c(-c2cc(O)c(O)c(O)c2)oc2cc(O)cc(O)c12`, the compound was called inactive in test [1], in test [5] and in test [10]. Further, the Potency in test [2] was 3.01 µM (active); in test [6] it was 13.4 µM (active); in test [7] it was 1.5 µM (active); in [8] it was 6.31 µM (active) and 8.44 µM (active); in test [9], 14.1 µM (active). Besides, the Potency result in test [3] and in test [4] was “inactive” throughout.

On to `CNC[C@H](O)c1ccc(O)c(O)c1`, for which the Potency entry in test [3], in [4], in test [8] and in test [9] was “inactive” throughout. Moreover, the result in test [5] and in [10] was inactive. Moreover, in test [7], the Potency was 10.6 µM (active).

`NNc1nncc2ccccc12`: the call in test [1] and in [10] was inactive. Moreover, the Potency result in test [2], in [6], in test [7], in [8] and in [9] was “inactive” in each case.

As for `O=C(O)c1cccnc1Nc1cccc(C(F)(F)F)c1`, the compound was classed as inactive in [1], in [5] and in [10]. Also, the Potency result in test [3], in test [4], in test [6], in [7], in [8] and in [9] was “inactive” throughout.

On to `CCN(CC)C(=S)SSC(=S)N(CC)CC`, for which the call in test [1], in test [5] and in test [10] was inactive. Also, the Potency result in [7] is “inactive”. Moreover, the Potency in test [8] was 10 µM (active) and inactive; in test [9], 28.2 µM (active).

For the compound `CCOC(=O)C(C)Oc1cccc2c(=O)n(CC(=O)Nc3ccc4c(c3)OCCO4)ccc12` (centres undefined), the compound was classed as inactive in [1], in test [5] and in test [10]. Also, the Potency entry in [2], in test [6], in [7], in [8] and in test [9] was “inactive” each time.

As for `CC(=O)N1CCN(c2ccc(OC[C@H]3CO[C@](Cn4ccnc4)(c4ccc(Cl)cc4Cl)O3)cc2)CC1`, the call in test [1], in test [5] and in test [10] was inactive. The Potency entry in test [2] and in test [6] was “inactive” each time.

With `CN(C)CCCC1(c2ccc(F)cc2)OCc2cc(C#N)ccc21` (centres undefined), the compound was classed as inactive in [1], in test [5] and in [10]. The Potency entry in test [3], in test [4], in test [6], in test [7], in test [8] and in test [9] was “inactive” in each case.

As for `CC(=O)O[C@H]1C(=O)[C@@]2(C)C([C@H](OC(=O)c3ccccc3)[C@]3(O)C[C@H](OC(=O)[C@H](O)[C@@H](NC(=O)c4ccccc4)c4ccccc4)C(C)=C1C3(C)C)[C@]1(OC(C)=O)CO[C@@H]1C[C@@H]2O` (some centres undefined), the compound was called inactive in [1], in test [5] and in [10]. Besides, the Potency entry in [2], in [6], in test [7], in test [8] and in test [9] was “inactive” throughout. Besides, the Potency in test [3] and in [4] was 0.117 µM (active) each time.

In the case of `CC(C)c1ccc2c(c1)c(SC(C)(C)C)c(CC(C)(C)C(=O)O)n2Cc1ccc(Cl)cc1`, the compound was classed as inactive in [1] and in test [10]. Also, the Potency result in test [2], in test [6], in test [8] and in test [9] was “inactive” throughout. Moreover, the Potency in [3] is 7.38 µM (active); in test [4], 13.1 µM (active).

For `Nc1ccn([C@@H]2O[C@H](CO)[C@@H](O)C2O)c(=O)n1` (some centres undefined), the outcome in test [1], in [5] and in [10] was inactive. Besides, the Potency result in [6], in [7], in [8] and in test [9] was “inactive” each time.

Consider `O=c1c(O)c(-c2ccc(O)cc2O)oc2cc(O)cc(O)c12`, for which the result in test [1], in test [5] and in [10] was inactive. Further, the Potency result in [3], in test [4] and in test [6] was “inactive” throughout. For the same compound, the Potency in test [7] was 2.38 µM (active); in test [8], 39.8 µM (active); in test [9] it was 39.8 µM (active).

As to `CC1(C)C(=O)N(CCN2CCC(C(=O)c3ccc(F)cc3)CC2)c2ccccc21`, the compound was classed as inactive in [1], in test [5] and in test [10]. For the same compound, the Potency entry in test [6], in test [7] and in test [8] was “inactive” in each case.

On to `O=C(CCc1ccc(O)cc1)c1c(O)cc(O)cc1O`, for which the compound was classed as inactive in test [1], in test [5] and in test [10]. Further, the Potency result in [2], in [3], in test [4], in test [7], in [8] and in test [9] was “inactive” each time.

Turning to `O=Nc1c(-c2c(O)[nH]c3cc(Br)ccc23)[nH]c2ccccc12`, the result in test [1] and in test [5] was inactive. The Potency in [3] was 4.65 µM (active); in test [4] it was 10.4 µM (active); in [8] it was 3.55 µM (active) and 5.97 µM (active); in [9] it was 2.82 µM (active). Besides, the Potency result in [6] and in [7] was “inactive” in each case.

Consider `CC1(C)NC(=O)N(c2ccc([N+](=O)[O-])c(C(F)(F)F)c2)C1=O`, for which the call in test [1], in test [5] and in test [10] was inactive. Besides, the Potency entry in [2], in [3], in test [4], in test [6], in [7] and in test [8] was “inactive” each time. Besides, the Potency result in [9] is “inactive”.

`OC(CN1CCN(c2cccc(Cl)c2)CC1)C(c1ccccc1)c1ccccc1` (centres undefined): the compound was classed as inactive in test [1] and in test [10]. In addition, the Potency result in [2], in test [3], in [4], in test [6], in [7] and in test [8] was “inactive” each time.
